This is part of a sample that, as a whole, favours compounds with a hit. Of some 79,000 tested, about 15% had one in any assay. Unmarked numbers belong to inactive results. The source made the active and inactive calls. No stated cut-off is given here; in the data, active means growth inhibition above about 70%; inactive means the rest.

The results in this text go back to PubChem BioAssay (NCI).

Experiment [1] is described as follows: NCI Yeast Anticancer Drug Screen. Data for the rad50 strain (AID 155).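 Further: 0% = growth of vehicle-only cultures of the same strain.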 To be noted: S. cerevisiae rad50 strain growth inhibition, stronger effect = higher value. In a few lines: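 Cells are treated with compound, grown, and their growth is then scored against vehicle-only cultures of the same repair-deficient yeast strain.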
The nature of experiment [2]: NCI Yeast Anticancer Drug Screen. Data for the mec2-1 strain (AID 157). To be noted: S. cerevisiae mec2-1 strain, stronger effect = higher value. In a few lines: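 Vehicle-treated cultures served as reference for growth inhibition of compound-exposed mec2-1 yeast.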
The nature of experiment [3]: NCI Yeast Anticancer Drug Screen. Data for the sgs1 mgt1 strain (AID 161).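 Further: 0% = growth of cultures given vehicle only.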 To be noted: S. cerevisiae sgs1 mgt1 strain, stronger effect = higher value. In a few lines:
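Inhibition of yeast growth, normalised to vehicle-treated controls, is reported for a strain bearing genetic alterations in DNA damage repair.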

The nature of experiment [4]: NCI Yeast Anticancer Drug Screen. Data for the cln2 rad14 strain (AID 165).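 Further: 0% = growth equal to vehicle treated cultures.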 To be noted: S. cerevisiae cln2 rad14 strain, stronger effect = higher value. In a few lines:
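Each compound was tested on cln2 rad14 yeast. Inhibition of growth was calculated against vehicle-exposed controls.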

Experiment [5] in a line: NCI Yeast Anticancer Drug Screen. Data for the bub3 strain (AID 167). To be noted: S. cerevisiae bub3 mutant strain, stronger effect = higher value. In a few lines:
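Part of a panel of yeast mutants defective in DNA damage repair or cell cycle regulation. Each strain is grown with compound, and inhibition is calculated relative to solvent-treated cultures.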

A short description of experiment [6]: NCI Yeast Anticancer Drug Screen. Data for the mlh1 rad18 strain (AID 175). To be noted: S. cerevisiae mlh1 rad18 strain growth inhibition, stronger effect = higher value. In a few lines: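 Vehicle-treated cultures served as the reference for growth inhibition in a yeast strain carrying DNA damage repair alterations exposed to each compound.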
[7] abbreviates: at 5.0 µM (retest, dose inferred, filed as 0.5).
[8] abbreviates: at 50.0 µM (retest, dose inferred, filed as 5.0).

For `O=C1C=C(c2ccccc2)O/C1=C\C(=O)c1ccc(Cl)cc1`, the growth inhibition in experiment [1] (setting [7]) is 48%; in experiment [1] (setting [8]) it was 48%; in experiment [1] (at 50.0 µM) it was 89.3% (active); in experiment [2] (setting [7]), 43%; in experiment [2] (setting [8]), 43%; in experiment [2] (at 50.0 µM), 90.9% (active). Also, the growth inhibition was 54% in experiment [3] (setting [7]); 54% in experiment [3] (setting [8]); 86.4% (active) in experiment [3] (at 50.0 µM); 14% in experiment [4] (setting [7]); 14% in experiment [4] (setting [8]); 87.5% (active) in experiment [4] (at 50.0 µM). Moreover, the growth inhibition is 22% in experiment [5] (setting [7]); 22% in experiment [5] (setting [8]); 88% (active) in experiment [5] (at 50.0 µM); 44% in experiment [6] (setting [7]); 44% in experiment [6] (setting [8]); 84.5% (active) in experiment [6] (at 50.0 µM).
Regarding `O=C(Nc1ccccc1O)/C(Cl)=C/Cl`, the growth inhibition in experiment [1] (setting [7]) was -153%; in experiment [1] (setting [8]) it was 95% (active); in experiment [1] (at 50.0 µM), 98.2% (active); in experiment [2] (setting [7]), -47%; in experiment [2] (setting [8]), 97% (active); in experiment [2] (at 50.0 µM) it was 97.8% (active). Also, the growth inhibition in experiment [3] (setting [7]) was -57%; in experiment [3] (setting [8]), 96% (active); in experiment [3] (at 50.0 µM), 78.8% (active); in experiment [4] (setting [7]), -67%; in experiment [4] (setting [8]) it was 95% (active); in experiment [4] (at 50.0 µM) it was 93.5% (active). Besides, the growth inhibition in experiment [5] (setting [7]) was -63%; in experiment [5] (setting [8]) it was 96% (active); in experiment [5] (at 50.0 µM) it was 94.8% (active); in experiment [6] (setting [7]) it was -134%; in experiment [6] (setting [8]) it was 96% (active); in experiment [6] (at 50.0 µM), 99.3% (active).
Consider `CN(Cc1cc(Br)cc(Br)c1O)Cc1c[nH]c2ccccc12`, for which the growth inhibition in experiment [1] (setting [7]) was -1%; in experiment [1] (setting [8]), 8%; in experiment [1] (at 50.0 µM), 68.1%; in experiment [2] (setting [7]), 12%; in experiment [2] (setting [8]), 31%; in experiment [2] (at 50.0 µM), 31.1%. Also, the growth inhibition in experiment [3] (setting [7]) is 0%; in experiment [3] (setting [8]), 14%; in experiment [3] (at 50.0 µM), 86.4% (active); in experiment [4] (setting [7]), -2%; in experiment [4] (setting [8]), 0%; in experiment [4] (at 50.0 µM), 62.2%. Also, the growth inhibition is -4% in experiment [5] (setting [7]); -1% in experiment [5] (setting [8]); 40.9% in experiment [5] (at 50.0 µM); 36% in experiment [6] (setting [7]); 48% in experiment [6] (setting [8]); 74.5% (active) in experiment [6] (at 50.0 µM).
For the molecule `OC12C3C4CC5C(C4[C@@H]1Br)C2[C@@](O)(c1c(F)c(F)c(F)c(F)c1F)C53` (some centres not stated), the growth inhibition in experiment [1] (setting [7]) was 8%; in experiment [1] (setting [8]), 21%; in experiment [1] (at 50.0 µM), 27.2%; in experiment [2] (setting [7]), 3%; in experiment [2] (setting [8]) it was 8%; in experiment [2] (at 50.0 µM), 11.6%. Moreover, the growth inhibition in experiment [3] (setting [7]) is 3%; in experiment [3] (setting [8]) it was 3%; in experiment [3] (at 50.0 µM), 27.6%; in experiment [4] (setting [7]) it was 3%; in experiment [4] (setting [8]) it was 12%; in experiment [4] (at 50.0 µM), 22.2%. In addition, the growth inhibition in experiment [5] (setting [7]) is 8%; in experiment [5] (setting [8]) it was 54%; in experiment [5] (at 50.0 µM), 79.3% (active); in experiment [6] (setting [7]), 8%; in experiment [6] (setting [8]), 35%; in experiment [6] (at 50.0 µM), 73.7% (active).
Turning to `CC(O)C(O)C(O)C(O)C(O)C(=O)O` (configuration not stated), the growth inhibition is -2% in experiment [1] (setting [7]); -6% in experiment [1] (setting [8]); 18.4% in experiment [1] (at 50.0 µM); -2% in experiment [2] (setting [7]); -1% in experiment [2] (setting [8]); 10.9% in experiment [2] (at 50.0 µM). The growth inhibition in experiment [3] (setting [7]) was -1%; in experiment [3] (setting [8]), -2%; in experiment [3] (at 50.0 µM), -9.1%; in experiment [4] (setting [7]), 4%; in experiment [4] (setting [8]) it was -3%; in experiment [4] (at 50.0 µM), 1.95%. The growth inhibition in experiment [5] (setting [7]) is 0%; in experiment [5] (setting [8]), 4%; in experiment [5] (at 50.0 µM), 45.7%; in experiment [6] (setting [7]), -1%; in experiment [6] (setting [8]) it was -7%; in experiment [6] (at 50.0 µM) it was -10.9%.
With `C1CCN(c2nc(N3CCOCC3)c3[nH]c(N4CCCCC4)nc3n2)CC1`, the growth inhibition was 1% in experiment [1] (setting [7]); 84% (active) in experiment [1] (setting [8]); 35% in experiment [1] (at 50.0 µM); 5% in experiment [2] (setting [7]); 90% (active) in experiment [2] (setting [8]); 35.4% in experiment [2] (at 50.0 µM). Moreover, the growth inhibition in experiment [3] (setting [7]) is 2%; in experiment [3] (setting [8]), 86% (active); in experiment [3] (at 50.0 µM) it was 46.4%; in experiment [4] (setting [7]), 8%; in experiment [4] (setting [8]) it was 49%; in experiment [4] (at 50.0 µM) it was 60.1%. Further, the growth inhibition is 0% in experiment [5] (setting [7]); 71% (active) in experiment [5] (setting [8]); 49.6% in experiment [5] (at 50.0 µM); -2% in experiment [6] (setting [7]); 68% in experiment [6] (setting [8]); 36.5% in experiment [6] (at 50.0 µM).
For the molecule `Cn1c(=S)c2[nH]c(SCCN3CCCC3)nc2n(C)c1=O`, the growth inhibition in experiment [1] (setting [7]) was 83% (active); in experiment [1] (setting [8]), 99% (active); in experiment [1] (at 50.0 µM) it was 90.8% (active); in experiment [2] (setting [7]), 70% (active); in experiment [2] (setting [8]), 99% (active); in experiment [2] (at 50.0 µM), 61.2%. The growth inhibition in experiment [3] (setting [7]) was 53%; in experiment [3] (setting [8]) it was 94% (active); in experiment [3] (at 50.0 µM), 67.5%; in experiment [4] (setting [7]), 28%; in experiment [4] (setting [8]) it was 79% (active); in experiment [4] (at 50.0 µM), 1.75%. Also, the growth inhibition in experiment [5] (setting [7]) was 61%; in experiment [5] (setting [8]), 99% (active); in experiment [5] (at 50.0 µM), 68%; in experiment [6] (setting [7]), 37%; in experiment [6] (setting [8]) it was 95% (active); in experiment [6] (at 50.0 µM) it was 97.2% (active).
As for `O=C(c1ccc(Oc2ccccc2)cc1)C(C(c1ccccc1)N1CCOCC1)N1CCOCC1` (configuration not stated), the growth inhibition is -5% in experiment [1] (setting [7]); 35% in experiment [1] (setting [8]); 61.1% in experiment [1] (at 50.0 µM); 12% in experiment [2] (setting [7]); 59% in experiment [2] (setting [8]); 62.9% in experiment [2] (at 50.0 µM). In addition, the growth inhibition in experiment [3] (setting [7]) is -9%; in experiment [3] (setting [8]), 81% (active); in experiment [3] (at 50.0 µM), 88.8% (active); in experiment [4] (setting [7]), -3%; in experiment [4] (setting [8]) it was -1%; in experiment [4] (at 50.0 µM), 54.4%. For the same molecule, the growth inhibition in experiment [5] (setting [7]) is 0%; in experiment [5] (setting [8]), 61%; in experiment [5] (at 50.0 µM), 73% (active); in experiment [6] (setting [7]) it was 20%; in experiment [6] (setting [8]), 60%; in experiment [6] (at 50.0 µM), 75.4% (active).
For `OC1CCC(COC(c2ccccc2)(c2ccccc2)c2ccccc2)O1` (configuration not stated), the growth inhibition was -8% in experiment [1] (setting [7]); 98% (active) in experiment [1] (setting [8]); 98.6% (active) in experiment [1] (at 50.0 µM); 5% in experiment [2] (setting [7]); 99% (active) in experiment [2] (setting [8]); 98.5% (active) in experiment [2] (at 50.0 µM). Moreover, the growth inhibition in experiment [3] (setting [7]) is -19%; in experiment [3] (setting [8]), 99% (active); in experiment [3] (at 50.0 µM) it was 98% (active); in experiment [4] (setting [7]) it was 5%; in experiment [4] (setting [8]) it was 98% (active); in experiment [4] (at 50.0 µM) it was 98.2% (active). Further, the growth inhibition is 4% in experiment [5] (setting [7]); 96% (active) in experiment [5] (setting [8]); 99% (active) in experiment [5] (at 50.0 µM); 0% in experiment [6] (setting [7]); 99% (active) in experiment [6] (setting [8]); 98.1% (active) in experiment [6] (at 50.0 µM).
